# According to article PMC4336329 (PLoS ONE, 2015):
# Hit rate of the full screen: of about 310,000 compounds, about 14,000 (4.5%) showed an effect of 50% or more. Effects have a minus sign here. The sample holds strong results, similar compounds and a random draw of the others, so the mix is not that of the screen.
# Target: human ether-à-go-go-related gene (hERG) potassium channel (human, UniProt Q12809)
# Test: primary screen, population patch clamp on CHO cells stably expressing hERG; higher = less effect of the substance
# 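Further: peak tail current of the secondary pulse compared with the same well before compound.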
# Chain of human ether-à-go-go-related gene (hERG) potassium channel (Q12809 whole entry, looked up): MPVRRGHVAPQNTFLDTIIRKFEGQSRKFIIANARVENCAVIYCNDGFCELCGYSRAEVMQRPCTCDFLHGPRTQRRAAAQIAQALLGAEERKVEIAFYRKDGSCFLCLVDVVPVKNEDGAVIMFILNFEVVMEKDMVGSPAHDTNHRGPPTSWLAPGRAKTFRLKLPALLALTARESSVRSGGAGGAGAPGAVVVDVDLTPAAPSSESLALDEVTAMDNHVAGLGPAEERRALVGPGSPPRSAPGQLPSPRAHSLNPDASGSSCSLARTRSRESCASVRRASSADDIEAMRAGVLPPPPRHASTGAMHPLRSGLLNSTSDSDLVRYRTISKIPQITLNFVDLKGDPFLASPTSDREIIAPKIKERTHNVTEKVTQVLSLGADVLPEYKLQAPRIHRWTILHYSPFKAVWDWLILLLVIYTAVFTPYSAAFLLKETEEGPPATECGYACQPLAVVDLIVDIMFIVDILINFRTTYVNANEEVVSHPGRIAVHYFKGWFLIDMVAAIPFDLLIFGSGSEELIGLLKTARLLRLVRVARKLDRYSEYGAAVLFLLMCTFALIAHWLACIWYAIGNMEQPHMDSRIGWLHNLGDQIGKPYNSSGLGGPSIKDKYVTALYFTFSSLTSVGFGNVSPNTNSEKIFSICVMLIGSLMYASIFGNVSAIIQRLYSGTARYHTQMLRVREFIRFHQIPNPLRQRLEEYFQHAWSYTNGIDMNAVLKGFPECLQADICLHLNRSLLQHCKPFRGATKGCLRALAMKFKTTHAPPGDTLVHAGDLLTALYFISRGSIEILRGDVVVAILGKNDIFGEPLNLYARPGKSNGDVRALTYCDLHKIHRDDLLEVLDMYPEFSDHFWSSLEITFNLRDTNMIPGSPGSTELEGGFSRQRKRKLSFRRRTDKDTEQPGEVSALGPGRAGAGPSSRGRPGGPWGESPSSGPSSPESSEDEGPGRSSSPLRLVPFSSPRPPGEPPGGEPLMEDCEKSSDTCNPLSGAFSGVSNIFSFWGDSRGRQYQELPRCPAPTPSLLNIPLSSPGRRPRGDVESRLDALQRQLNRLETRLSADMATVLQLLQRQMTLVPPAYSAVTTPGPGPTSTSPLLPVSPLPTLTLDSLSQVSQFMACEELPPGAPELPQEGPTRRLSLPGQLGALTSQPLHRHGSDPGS
row,SMILES,"hERG current change (%, negative = inhibition) at 10uM [%]"
1,CCCCn1c(C(C)NC(=O)CC)nc2ccccc21 (centres unmarked),-21.9
2,CC(OC(=O)c1ccccc1C(=O)N(C)c1ccccc1)C(=O)Nc1ccccc1[N+](=O)[O-] (centres unmarked),-45.5
3,COc1ccc(N2CCN(C(=O)c3cc(C)oc3C)CC2)cc1,12.7
4,COc1ccc(CN2CCCC(CNC(=O)c3ccc(F)cc3)C2)c(F)c1 (centres unmarked),-75.4
5,Cc1ccc([N+](=O)[O-])c(NC(=O)COC(=O)C2CC3CCCC(C2)C3=O)c1C (centres unmarked),13.8
6,O=C(COc1ccccc1)Nc1nc(-c2cccs2)cs1,5.72
7,COc1cc(/C=C2/C(=N)N3C=CSC3=NC2=O)ccc1OCCCOc1cc(C)ccc1C,2.54
8,CCN(CC)c1ncnc2c1[nH]c1ccccc12,-21.8
9,COc1ccc(-c2nn(C)c3sc(C(=O)NCCN(C)C)cc23)cc1OC,15.4
10,O=C(NC1CCCCC1)c1ccc(OC2CCN(Cc3ccccn3)CC2)cc1,-16
11,COc1ccc(NC(=O)C2CCN(C(=O)[C@@H]3Cc4ccccc4CN3C(=O)OC(C)(C)C)CC2)cc1,2.02
12,Cc1ccc(CNC(=O)C2CCN(c3nnc(N4CCCC4=O)s3)CC2)cc1,14.4
13,COCCNC(=O)/C(=C/c1ccccc1Cl)c1ccccc1,-0.406
14,Brc1ccc(OCCCOc2cccc3cccnc23)cc1,6.35
15,N#Cc1ccc(CN2CCN(C(=O)CNS(=O)(=O)c3ccc4c(c3)OCCCO4)CC2)cc1,-20.8
16,Cc1cccc(C2Nc3ccccc3C(=O)N2c2ccccc2)n1 (centres unmarked),4.41
17,O=c1[nH]c(CSc2nc3ccccc3[nH]2)nc2c1cnn2-c1ccccc1,-17.6
18,Cc1nc(Nc2nc3c(c(=O)[nH]2)CCC3)nc2ccccc12,-10.2
19,Cc1ccn2c(C(=O)N/N=C\c3cccs3)c(C)nc2c1,-7.56
20,CCNc1ccc(S(=O)(=O)N(C)C)cc1NCC(=O)Nc1ccc(F)c(Cl)c1,-4.33
21,CCN(CC)CCN(C(=O)CCOc1ccccc1)c1nc2c(F)cc(F)cc2s1.Cl,-8.13
22,Cc1cc(C)c(C)c(S(=O)(=O)N2CCN(c3ncnc4sc(C)c(C)c34)CC2)c1C,8.21
23,c1cc2c(cc1-c1[nH]ncc1CN1CC3C[C@@H]4CC1C[C@H](C3)C4)OCO2,-44.3
24,O=C(CSc1nnc(COc2ccc(Br)cc2)o1)N1CCOCC1,-17
25,Cc1ccc(CNc2oc(COc3ccccc3Cl)nc2C#N)cc1,13.2
26,CCN(CC)CCn1c2c(c(SCC(=O)NCc3ccccc3)nc1=O)CCC2,-38.7
27,CN1CCN(CCCNC(=O)c2ccc3c(Cl)c4c(nc3c2)CCCC4)CC1,-6.81

row,SMILES,"hERG current change (%, negative = inhibition) at 10uM [%]"
1,CCc1ccc2c(CN3CCN(Cc4ccccc4)CC3)cc(=O)oc2c1,-79.7
2,O=C(c1c[nH]c2ccc(S(=O)(=O)N3CCOCC3)cc2c1=O)N1CCC2(CC1)OCCO2,23.7
3,CCOC(=O)c1ccc(N2Cc3ccccc3C2=N)cc1,-61.3
4,CC(CCc1ccccc1)OS(N)(=O)=O (centres unmarked),8.74
5,O=C(c1ccc(F)c(S(=O)(=O)N2CCOCC2)c1)N1CCN(c2ncccn2)CC1,-4.06
6,Cc1ccc(C)c(S(=O)(=O)N2CCN(CC(=O)Nc3sccc3C#N)CC2)c1,-57.7
7,COCCn1c(-c2ccc(OC)cc2)cnc1SCC(=O)Nc1cccc2ccccc12,-21.8
8,COc1ccccc1CNC(=O)COC(=O)c1nc(Cl)ccc1Cl,-2.78
9,Cc1ccc(C)c(CN2CCC(CNC(=O)Nc3ccc(C)c(C)c3)CC2)c1,-74.3
10,Cc1ccc(C(=O)OCC(=O)Nc2ccc(F)c(Cl)c2)o1,17
11,CCCNC(=O)c1ccc2c(c1)S(=O)(=O)c1ccccc1C2=O,-10.9
12,CCOc1ccccc1N1CCN(Cc2cc3c(cc2[N+](=O)[O-])OCO3)CC1,-20.6
13,O=C(c1ccccc1)c1ccccc1N/C=C/c1nnnn1-c1ccccc1,1.11
14,CCc1ccc(CN(C)C(C)C(=O)NCc2ccccc2)cc1 (centres unmarked),-23.5
15,COc1ccccc1N1CCN(C2CCC(C)CC2)CC1 (centres unmarked),4.87
16,O=C(COc1ccc(Cl)cc1)N(Cc1ccc(F)cc1)C1CCS(=O)(=O)C1 (centres unmarked),-63.3
17,Cc1cc(=O)c2cc(Br)ccc2[nH]1,8.12
18,COc1ccc(N2CCN(c3cc(C)c4ccc(O)cc4n3)CC2)cc1,-24.4
19,COc1ccc(OC)c(Nc2cc(C)c3ccccc3n2)c1,2
20,CCc1cc(C(=O)N2CCc3c([nH]c4ccccc34)C2c2ccc(OC)cc2F)no1 (centres unmarked),15.7
21,CC1CCCN(CCCNC(=O)C2CCCN(c3ncnc4c3nc3n4CCCCC3)C2)C1 (centres unmarked),-4.72
22,COc1ccc(CSc2nc(C)[nH]c2[N+](=O)[O-])cc1[N+](=O)[O-],4.63
23,CCOc1cccc(CN2CCC(CCC(=O)NC3CC3)CC2)c1O,-70.3
24,Cc1ccc(C(=O)N/C(=C/c2ccc(F)cc2)C(=O)NCc2ccncc2)cc1,-72.8
25,Cc1cc(O)c(C=O)c2c1C(=O)Oc1c(CO)c(O)c3c(c1O2)C(O)OC3=O (centres unmarked),0.355
26,O=C1/C(=C/c2ccccc2Cl)SC(=S)N1CCCC(=O)N(CCO)c1ccccc1,-12.8
